{"source": "ChEMBL document CHEMBL3988442", "about": "“University of Dundee, Small-Polar-MMV Screening Library” (2021)"}
{"molecular_target": "T1, Aspartate--tRNA(Asp/Asn) ligase (Mycobacterium tuberculosis (strain ATCC 25618 / H37Rv)) (UniProt P9WFW3)", "T1 sequence (whole entry)": "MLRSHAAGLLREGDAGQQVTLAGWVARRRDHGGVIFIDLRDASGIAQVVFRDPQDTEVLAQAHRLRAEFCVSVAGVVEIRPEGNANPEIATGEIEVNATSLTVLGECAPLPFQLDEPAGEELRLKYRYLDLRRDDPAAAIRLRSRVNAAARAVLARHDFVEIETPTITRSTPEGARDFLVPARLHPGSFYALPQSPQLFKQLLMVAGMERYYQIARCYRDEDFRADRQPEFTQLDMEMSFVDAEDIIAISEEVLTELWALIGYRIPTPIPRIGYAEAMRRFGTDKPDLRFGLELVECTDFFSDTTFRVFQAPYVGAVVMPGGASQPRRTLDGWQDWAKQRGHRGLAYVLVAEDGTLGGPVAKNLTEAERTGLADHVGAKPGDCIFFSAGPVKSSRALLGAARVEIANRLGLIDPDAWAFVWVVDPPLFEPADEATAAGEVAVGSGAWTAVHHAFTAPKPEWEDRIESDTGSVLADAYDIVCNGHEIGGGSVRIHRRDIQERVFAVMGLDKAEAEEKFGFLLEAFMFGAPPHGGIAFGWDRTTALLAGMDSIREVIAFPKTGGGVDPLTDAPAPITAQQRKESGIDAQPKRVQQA", "assay": "Assay for Asp RNA synthetase-1 from Mycobacterium tuberculosis", "type": "functional", "design": "scale not given: in the data most compounds retested in dose-response had high values", "conditions": "30 µM", "units": {"Percent Effect": "%"}}
{"smiles": "Cc1ncsc1C(=O)NCCSCCCO", "Percent Effect": -4.34}
{"smiles": "COC1CCN(C(=O)CCc2c(C)nc3ccnn3c2C)CC1", "Percent Effect": -6.77}
{"smiles": "NC(=O)c1cnn2c1NCC(CNCCCOc1ccccc1F)C2", "note": "(centres undefined)", "Percent Effect": -0.278}
{"smiles": "O=C(c1cc(C2CC2)[nH]n1)N1CCCC(n2cncn2)C1", "note": "(centres undefined)", "Percent Effect": -3.08}
{"smiles": "CC(NC1CCN(CCS(C)(=O)=O)CC1)c1ccc(Cl)cc1", "note": "(centres undefined)", "Percent Effect": 7.04}
{"smiles": "O=S1(=O)C[C@@H]2[C@H](C1)N(Cc1ncc[nH]1)CCN2CC1CC1", "Percent Effect": 0.123}
{"smiles": "Cc1ccc(-c2nc(CN3CCCC(Cn4cncn4)C3)no2)cc1", "note": "(centres undefined)", "Percent Effect": 1.64}
{"smiles": "O=C(Nc1ccccc1)C1CN(CC2CC2)CC12CCOCC2", "note": "(centres undefined)", "Percent Effect": 0.903}
{"smiles": "COC[C@@]12CCO[C@@H]1CCN(C(=O)COc1ccccc1OC)C2", "Percent Effect": 4.72}
{"smiles": "CSc1ncc(C(=O)N2C[C@H]3CC[C@@H]2CN(Cc2ccccc2)C3)cn1", "Percent Effect": 1.12}
{"smiles": "O=C(CNC(=O)N1CCc2c([nH]c3ccc(Cl)cc23)C1)N1CCOCC1", "Percent Effect": 3.4}
{"smiles": "O=C(c1ncccn1)N1C[C@H]2CCC[C@@]2(COCc2cccnc2)C1", "Percent Effect": 1.54}
{"smiles": "CCOc1ccnc(N2CCN(C(=O)C(C)(C)C#N)CC2)n1", "Percent Effect": 4.55}
{"smiles": "CCc1noc(C)c1C(=O)N1CCCC1Cn1nc(C)cc1C", "note": "(centres undefined)", "Percent Effect": 0.674}
{"smiles": "CNC(=O)[C@@]12CCC3(CCN(C(C)=O)CC3)[C@@H]1CN(S(C)(=O)=O)C2", "Percent Effect": -0.917}
{"smiles": "Cc1cnn(CC(C)NCc2csc(-c3cnn(C)c3)n2)c1", "note": "(centres undefined)", "Percent Effect": 1.91}
{"smiles": "Cn1ccc(CN2CCC(OCCc3ccccc3)CC2)cc1=O", "Percent Effect": 2.67}
{"smiles": "Cn1cnnc1C1CCCN(C(=O)c2ccc3c(c2)OCCCO3)C1", "note": "(centres undefined)", "Percent Effect": 0}
{"smiles": "O=C([C@H]1C[C@@H]2CCN(C3CCOCC3)C[C@@H]2O1)N1CCOCC1", "Percent Effect": 1.17}
